From PubChem BioAssay AID1159580 (chemical genetic matrix, 2015)
“And” between values parts separate entries of the source, which are not always exact repeats. Identical values can stand only once. About 2,000 (36%) of roughly 5,500 compounds were called active. Another 18% or so got no clear call; they are omitted. No stated cut-off is given here; in the data, active means normalized growth mostly below about 0.91 (no sharp cut-off); inconclusive means no clear call, values can overlap the other calls; inactive means mostly above about 0.92. The list shows a part of the results.

Assay: chemical genetic growth profiling, strain panel (AID 1159580);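 further: tested at 20 µM; growth read once vehicle control cultures reached saturation at 30 °C; 1 = growth at the plate median or of vehicle wells; lower values mean less growth of the strain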
Conditions: S. cerevisiae deletion strains, growth OD

Measured: normalized growth

O=C1C=CC2=C3c4cc(O)c(O)cc4C[C@@]3(O)COC2=C1
inactive: locus YAL021C, strain ccr4, hits give low values 0.965 | locus YAL026C, strain drs2, hits give low values 0.973 | locus YAL030W, strain snc1, hits give low values 0.979 | locus YBL061C, strain skt5, hits give low values 0.992 | locus YBR009C, strain hhf1, hits give low values 0.984 | locus YBR021W, strain FUR4, hits give low values 1.01 | locus YBR023C, strain chs3, hits give low values 0.99 | locus YBR171W, strain sec66, hits give low values 0.988 | locus YBR229C, strain ROT2, hits give low values 0.998 | locus YBR231C, strain swc5, hits give low values 0.978 | locus YBR279W, strain paf1, hits give low values 0.985 | locus YCL011C, strain gbp2, hits give low values 0.975 | locus YCL016C, strain dcc1, hits give low values 0.95 | locus YCL029C, strain bik1, hits give low values 1 | locus YCL061C, strain MRC1, hits give low values 0.98 | locus YCL069W, strain vba3, hits give low values 0.981 | locus YCR088W, strain abp1, hits give low values 0.99 | locus YDL005C, strain med2, hits give low values 0.966 | locus YDL035C, strain GPR1, hits give low values 1.03 | locus YDL040C, strain nat1, hits give low values 0.97 | locus YDL074C, strain BRE1, hits give low values 1 | locus YDL101C, strain DUN1, hits give low values 0.981 | locus YDL134C, strain PPH21, hits give low values 0.998 | locus YDL185W, strain tfp1, hits give low values 0.985 | locus YDL192W, strain arf1, hits give low values 1.01 | locus YDR001C, strain nth1, hits give low values 0.978 | locus YDR069C, strain doa4, hits give low values 0.94 | locus YDR101C, strain arx1, hits give low values 1.05 | locus YDR137W, strain rgp1, hits give low values 1.01 | locus YDR150W, strain NUM1, hits give low values 1 | locus YDR159W, strain sac3, hits give low values 0.986 | locus YDR162C, strain NBP2, hits give low values 1.03 | locus YDR195W, strain ref2 0.939 | locus YDR297W, strain sur2, hits give low values 0.981 | locus YDR318W, strain mcm21, hits give low values 0.998 | locus YDR334W, strain swr1, hits give low values 0.967 | locus YDR335W, strain msn5, hits give low values 0.969 | locus YDR388W, hits give low values 1 | locus YDR392W, strain spt3, hits give low values 0.95 | locus YDR502C, strain sam2, hits give low values 0.999 | locus YEL003W, strain gim4, hits give low values 0.989 | locus YEL037C, strain rad23, hits give low values 0.981 | locus YEL061C, strain CIN8 (second series), hits give low values 0.975 | locus YER015W, strain faa2, hits give low values 0.982 | locus YER016W, strain bim1, hits give low values 0.976 | locus YER110C, hits give low values 0.986 | locus YER111C, strain swi4, hits give low values 0.98 | locus YER155C, strain BEM2 (second series), hits give low values 0.972 | locus YER155C, strain BEM2, hits give low values 1.02 | locus YER167W, strain BCK2, hits give low values 1.01 | locus YFR010W, strain ubp6, hits give low values 0.963 | locus YGL078C, strain dbp3, hits give low values 0.967 | locus YGL086W, strain mad1, hits give low values 1.01 | locus YGL167C, strain pmr1, hits give low values 0.964 | locus YGL173C, strain kem1, hits give low values 0.977 | locus YGL227W, strain vid30, hits give low values 0.989 | locus YGL240W, strain doc1, hits give low values 0.985 | locus YGL248W, strain PDE1, hits give low values 0.981 | locus YGL253W, strain hxk2, hits give low values 0.978 | locus YGR135W, strain pre9, hits give low values 0.954 | locus YGR252W, strain gcn5, hits give low values 0.939 | locus YHR013C, strain ard1, hits give low values 0.954 | locus YHR027C, strain rpn1, hits give low values 0.972 | locus YHR030C, strain SLT2, hits give low values 1.03 | locus YHR079C, strain IRE1 (second series), hits give low values 1 | locus YHR079C, strain IRE1, hits give low values 1.02 | locus YHR094C, strain hxt1, hits give low values 0.994 | locus YHR129C, strain ARP1, hits give low values 0.997 | locus YHR142W, strain chs7, hits give low values 0.963 | locus YHR200W, strain rpn10, hits give low values 0.991 | locus YIL066C, strain RNR3, hits give low values 1.01 | locus YIL073C, strain SPO22, hits give low values 0.996 | locus YIL125W, strain kgd1, hits give low values 0.994 | locus YIR030C, strain dcg1, hits give low values 0.999 | locus YJL092W, strain hpr5, hits give low values 0.991 | locus YJL095W, strain BCK1 (second series), hits give low values 0.975 | locus YJL095W, strain BCK1, hits give low values 0.979 and 1.04 | locus YJL115W, strain asf1, hits give low values 0.975 | locus YJL129C, strain trk1, hits give low values 1 | locus YJL134W, strain LCB3, hits give low values 1.01 | locus YJL154C, strain vps35, hits give low values 0.981 | locus YJL164C, strain tpk1, hits give low values 0.962 | locus YJL166W, strain qcr8, hits give low values 0.979 | locus YJL168C, strain set2, hits give low values 0.996 | locus YJL187C, strain SWE1 (second series), hits give low values 0.96 | locus YJL187C, strain SWE1, hits give low values 0.988 | locus YJR043C, strain POL32, hits give low values 1.03
